Measurements from PubChem BioAssay (EPA / NIEHS).
Where “and” joins values, the source holds several entries; their conditions need not be identical. Equal values may be shown once. Results filed as inconclusive are left out. Some compounds were tested as several samples or in several runs, with calls that do not always agree. Calls of active or inactive are those of the source. How the source made its calls, unless noted: active means hit-call score of the fitted dose curve at least 0.9, where 1 is the maximum; inconclusive means response in the unintended direction; inactive means score below 0.9.

Key:
[1] = target: Cellular tumor antigen p53 (Homo sapiens) (UniProt P04637); assay: TOX21_p53_BLA_p2_ratio: Tox21 HCT-116 p53 Agonism Beta-lactamase Assay, Ratio, Phase 2 (AID 2283592)
Method in brief: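 First, HCT116 reporter cells settle for 5 h at 37C. Next, DMSO compound solutions are pinned in (217-fold dilution) and left 16 h. Finally, CCF4-AM substrate is loaded 2 h at room temperature and the 460/530 nm ratio read.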

[2] = TOX21_p53_BLA_p3_viability: Viability Assessment in the Tox21 HCT-116 p53 Agonism Beta-lactamase Assay, Phase 3 (AID 2283593);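 further: cells exposed to compound for 16 h before reading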
Method in brief: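 Cellular ATP was quantified by CellTiter-Glo luminescence, read after 30 min at room temperature. Beforehand, HCT116 cells (4000/well) received compound 5 h post-seeding, 217-fold diluted from DMSO, then incubated 16 h at 37C.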

[3] = target: Cellular tumor antigen p53 (Homo sapiens) (UniProt P04637); assay: TOX21_p53_BLA_p3_ratio: Tox21 HCT-116 p53 Agonism Beta-lactamase Assay, Ratio, Phase 3 (AID 2283596)
Method in brief: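 Cells were seeded at 4000/well, rested 5 h at 37C, then dosed with DMSO compound solutions (217-fold dilution) for 16 h. CCF4-AM substrate was loaded for 2 h at room temperature, and the 460/530 nm emission ratio was fitted for gain of signal versus DMSO.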

[4] = TOX21_p53_BLA_p4_viability: Viability Assessment in the Tox21 HCT-116 p53 Agonism Beta-lactamase Assay, Phase 4 (AID 2283597);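 further: hits lower the luminescence signal meaning cytotoxicity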
Method in brief: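 4000 HCT116 cells per well; 5 h attachment; compounds from DMSO, 217-fold dilution; 16 h at 37C. Then CCF4-AM, 2 h RT, followed by CellTiter-Glo, 30 min RT, luminescence. Decrease = cytotoxicity.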

[5] = target: Cellular tumor antigen p53 (Homo sapiens) (UniProt P04637); assay: TOX21_p53_BLA_p5_ratio: Tox21 HCT-116 p53 Agonism Beta-lactamase Assay, Ratio, Phase 5 (AID 2283599)
Method in brief: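 Beta-lactamase reporter ratio (blue 460 nm over green 530 nm, 405 nm excitation) after 2 h CCF4-AM loading, in HCT-116 cells exposed 16 h at 37 C to compounds pinned at 217-fold dilution. Increases relative to DMSO baseline scored.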

[6] = target: Cellular tumor antigen p53 (Homo sapiens) (UniProt P04637); assay: TOX21_p53_BLA_p4_ratio: Tox21 HCT-116 p53 Agonism Beta-lactamase Assay, Ratio, Phase 4 (AID 2283601)
Method in brief: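 Signal is the blue/green (460nm/530nm) ratio of cleaved versus uncleaved CCF4-AM substrate, read after 2 h substrate loading. Cells were HCT116 carrying the p53-responsive beta-lactamase reporter, dosed 16 h at 37C, 5% CO2; CellTiter-Glo measured in parallel.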

[7] = TOX21_p53_BLA_p5_viability: Viability Assessment in the Tox21 HCT-116 p53 Agonism Beta-lactamase Assay, Phase 5 (AID 2283600)
Method in brief: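 Decreased CellTiter-Glo luminescence denotes lost viability. Exposure: 16 h at 37C, 5% CO2, with compounds from DMSO stocks diluted 217-fold in wells of 4000 cells.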

[8] = CCTE_Harrill_HTTr_Viability_MCF7: CCTE's 6-hour Cell Viability Assessment for the High-Throughput Transcriptomics (HTTr) Platform, in MCF-7 cells cultured in DMEM + 10% fetal bovine serum, Harrill Lab (AID 2284010; active means hit-call score of the fitted dose curve at least 0.9, where 1 is the maximum; inactive means score below 0.9)
Method in brief: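 Read-out is propidium iodide gain of signal by high-content imaging, reflecting membrane integrity loss. Measurements are taken 6 h after dosing, eight concentrations per chemical, with DMSO serving as baseline for bidirectional curve fitting.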

[9] = CCTE_Harrill_HTTr_Apoptosis_MCF7: CCTE's 6-hour Apoptosis Assessment for the High-Throughput Transcriptomics (HTTr) Platform, in MCF-7 cells cultured in DMEM + 10% fetal bovine serum, Harrill Lab (AID 2284011; active means hit-call score of the fitted dose curve at least 0.9, where 1 is the maximum; inactive means score below 0.9)
Method in brief: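 MCF-7 cells in DMEM + 10% FBS exposed 6 h to chemicals over an eight-point dilution series. Caspase-3/7 activation imaged by high-content CellEvent Green staining; fitted bidirectionally versus DMSO.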

[10] = CCTE_Harrill_HTTr_CellCount_MCF7: CCTE's Cell Proliferation Assessment for the High-Throughput Transcriptomics (HTTr) Platform, Harrill Lab (AID 2284012);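 further: cells exposed to compound for six hours; intended direction is loss of nuclei count meaning fewer cells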
Method in brief: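 Cell count served as viability reporter: loss of Hoechst-stained nuclei, counted by high content imaging, marks decreased growth or survival. Exposure was 6 h in MCF-7 cells across eight concentrations, with DMSO as baseline.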

[11] = CCTE_Padilla_ZF_144hpf_TERATOSCORE: (Legacy) CCTE's 144 Hour Post-fertilization zebrafish Assay Teratoscore, Padilla Lab (AID 2283679; active means hit-call score of the fitted dose curve at least 0.9, where 1 is the maximum; inactive means score below 0.9;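 further: zebrafish embryos with chorions exposed by immersion from 6-8 hpf to 5 dpf with daily renewal; teratogenicity score from eye scoring of death hatching and malformations at 144 hpf; higher score means more developmental defects relative to DMSO baseline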)
Method in brief: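 Larvae scored by eye at 144 hpf for death, hatching and malformations after a day in clean Hanks'. Before that, daily-renewed exposure at 80 uM (0.4% DMSO, 26C) from roughly 6-8 hpf through 5 dpf, 4 embryos per chemical.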

[12] = CCTE_Shafer_MEA_dev_firing_rate_mean: CCTE's Neural Network Formation Assay for Mean Firing Rate, Shafer Lab (AID 2284031; active means hit-call score of the fitted dose curve at least 0.9, where 1 is the maximum; inactive means score below 0.9;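 further: curve fitted for loss of firing so AC50 reflects decreased mean firing rate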)
Method in brief: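 Steps: seed rat cortical cells (1.5 x 10^5/well) with laminin on PEI-coated MEA; dose day 0; record DIV 5/7/9/12, full media and compound exchange after DIV 5 and 9 recordings; compute well-mean firing rate AUC.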

[13] = CCTE_Shafer_MEA_dev_per_burst_spike_percent: CCTE's Neural Network Formation Assay for Percent of Spikes in a Burst, Shafer Lab (AID 2284032; active means hit-call score of the fitted dose curve at least 0.9, where 1 is the maximum; inactive means score below 0.9;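 further: fitted as a decrease in burst spike percentage below DMSO baseline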)
Method in brief: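 Value is trapezoidal AUC over recordings on days 5, 7, 9 and 12 of the well-mean fraction of spikes falling in single-electrode bursts; rat cortical cultures exposed continuously from plating, treatment renewed DIV 5 and 9, fitted downward against DMSO.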

[14] = CCTE_Shafer_MEA_dev_active_electrodes_number: CCTE's Neural Network Formation Assay for Number of Active Electrodes, Shafer Lab (AID 2284040);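 further: potency for loss of active electrodes versus DMSO so lower counts are hits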
Method in brief: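 Counts electrodes per well firing at least 5 spikes/min, recorded on days 5, 7, 9 and 12 in rat cortical cultures dosed continuously from plating (treatment refreshed DIV 5, 9). Value is the area under the curve over recordings, fitted downward relative to DMSO.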

[15] = CCTE_Shafer_MEA_dev_burst_rate: CCTE's Neural Network Formation Assay for Burst Rate, Shafer Lab (AID 2284042; active means hit-call score of the fitted dose curve at least 0.9, where 1 is the maximum; inactive means score below 0.9;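 further: potency for loss of burst rate below DMSO control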)
Method in brief: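 Exposure ran continuously over 12 days of network development in rat cortical cultures, with compound refreshed during full media changes on DIV 5 and 9. Single-electrode bursts per recording time, well-mean over active electrodes, trapezoidal AUC across days 5–12, fitted downward relative to DMSO.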

[16] = CCTE_Shafer_MEA_dev_bursting_electrodes_number: CCTE's Neural Network Formation Assay for Number of Bursting Electrodes, Shafer Lab (AID 2284043);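 further: potency is for loss of bursting electrodes relative to DMSO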
Method in brief: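 Number of electrodes reaching ≥1 burst every 2 min was recorded at DIV 5, 7, 9 and 12 and collapsed as trapezoidal area under the curve. Cultures were rat cortical neurons on MEA plates, dosed continuously from plating with medium and treatment refreshed on DIV 5 and 9.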

[17] = CCTE_Shafer_MEA_dev_per_burst_interspike_interval: CCTE's Neural Network Formation Assay for Burst Interspike Interval, Shafer Lab (AID 2284044; active means hit-call score of the fitted dose curve at least 0.9, where 1 is the maximum; inactive means score below 0.9;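 further: potency for a decrease of within-burst interspike interval below DMSO level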)
Method in brief: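 Primary rat cortical neurons on 48-well MEA plates, exposed from day 0 through day 12, treatment renewed at DIV 5 and 9. Within-burst interspike interval recorded days 5, 7, 9, 12, well-averaged, summarised as AUC; negative fit versus DMSO.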

[18] = CCTE_Shafer_MEA_dev_burst_duration_mean: CCTE's Neural Network Formation Assay for Mean Burst Duration, Shafer Lab (AID 2284045; active means hit-call score of the fitted dose curve at least 0.9, where 1 is the maximum; inactive means score below 0.9)
Method in brief: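 Mean single-electrode burst duration (first to last spike), averaged over bursting electrodes per well, then integrated as area-under-curve across recordings at days 5, 7, 9 and 12. Rat cortical cultures on MEAs, compound present from plating, refreshed at feeds.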

[19] = CCTE_Shafer_MEA_dev_interburst_interval_mean: CCTE's Neural Network Formation Assay for Mean Interburst Interval, Shafer Lab (AID 2284046; active means hit-call score of the fitted dose curve at least 0.9, where 1 is the maximum; inactive means score below 0.9;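 further: well-mean interburst interval of bursting electrodes as AUC over four recording days; curve fitted for decrease in interburst interval relative to DMSO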)
Method in brief: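 Primary rat cortical neurons on PEI-coated 48-well MEA plates (laminin added with cells at plating) (16 electrodes/well), exposed from plating day 0 with renewal at DIV 5 and 9. Mean inter-burst interval averaged over bursting electrodes, AUC across days 5, 7, 9, 12; DMSO baseline.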

[20] = CCTE_Shafer_MEA_dev_inter_network_spike_interval_mean: CCTE's Neural Network Formation Assay for Mean Inter-network Spike Interval, Shafer Lab (AID 2284047; active means hit-call score of the fitted dose curve at least 0.9, where 1 is the maximum; inactive means score below 0.9;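 on AC50: potency for a decrease in mean inter-network spike interval below DMSO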)
Method in brief: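 Mean time between consecutive network-spike peaks, recorded extracellularly (adaptive spike detection) on DIV 5, 7, 9 and 12, summarized as trapezoidal AUC. Rat cortical cultures on MEAs dosed continuously days 0–12, re-dosed at feeds; loss-of-signal fit relative to DMSO.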

[21] = CCTE_Shafer_MEA_dev_network_spike_number: CCTE's Neural Network Formation Assay for Number of Network Spikes, Shafer Lab (AID 2284048; active means hit-call score of the fitted dose curve at least 0.9, where 1 is the maximum; inactive means score below 0.9;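 further: synchronized bursts across electrodes counted on days 5 7 9 12 and integrated as AUC; fit as a loss of signal meaning fewer network spikes than DMSO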)
Method in brief: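 Number of network spikes (coordinated firing across electrodes) recorded on days 5, 7, 9 and 12 and summarised as area under the curve. Rat cortical cultures on MEA, continuous compound exposure with full medium/treatment exchange at DIV 5 and 9.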

[22] = CCTE_Shafer_MEA_dev_spike_duration_mean: CCTE's Neural Network Formation Assay for Mean Spike Duration, Shafer Lab (AID 2284051; active means hit-call score of the fitted dose curve at least 0.9, where 1 is the maximum; inactive means score below 0.9;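 further: mean network spike duration pooled as area under curve over DIV 5 to 12 recordings; potency for a decrease in mean network spike duration versus DMSO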)
Method in brief: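 Spontaneous activity was recorded on days 5, 7, 9 and 12 from rat cortical cultures grown on microelectrode arrays and dosed continuously from day 0, with media and compound renewed after the DIV 5 and 9 recordings. Network-spike duration was collapsed by area under the curve.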

[23] = CCTE_Shafer_MEA_dev_network_spike_duration_std: CCTE's Neural Network Formation Assay for Standard Deviation of Network Spike Duration, Shafer Lab (AID 2284052; active means hit-call score of the fitted dose curve at least 0.9, where 1 is the maximum; inactive means score below 0.9;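 further: hits are decreases in network spike duration SD versus DMSO vehicle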)
Method in brief: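 Network spike duration variability was collapsed across recordings on days 5, 7, 9 and 12 by trapezoidal area-under-curve and fitted downward against DMSO. Cultures were rat cortical neurons on PEI-coated MEA plates, dosed continuously from plating, refed with compound DIV 5/9.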

[24] = CCTE_Shafer_MEA_dev_per_network_spike_spike_number_mean: CCTE's Neural Network Formation Assay for Mean Number of Spikes in a Network Spike, Shafer Lab (AID 2284053; active means hit-call score of the fitted dose curve at least 0.9, where 1 is the maximum; inactive means score below 0.9;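 further: fitted as decrease in spikes per network spike relative to DMSO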)
Method in brief: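 Mean spike count within each network spike, taken in a 0.05 s window at its peak, was recorded on days 5, 7, 9 and 12 and integrated as trapezoidal area under the curve. Rat cortical cultures on MEA plates received continuous compound from day 0, refreshed at medium changes on DIV 5 and 9.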

[25] = CCTE_Shafer_MEA_dev_per_network_spike_spike_percent: CCTE's Neural Network Formation Assay for Percent of Spikes in a Network Spike, Shafer Lab (AID 2284054; active means hit-call score of the fitted dose curve at least 0.9, where 1 is the maximum; inactive means score below 0.9)
Method in brief: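 Metric: fraction of spikes falling in a 0.05 s window at network-spike peaks. Recordings were made on days 5, 7, 9 and 12 and collapsed by trapezoidal AUC. Cultures were rat cortical neurons on MEA plates, dosed continuously from plating, re-dosed at media changes.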

[26] = CCTE_Shafer_MEA_dev_LDH: CCTE's Lactate Dehydrogenase Assay for Cytotoxicity in the Neural Network Formation Assay, Shafer Lab (AID 2284068);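 further: exposure for twelve days from plating with re-dosing on DIV 5 and 9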
Method in brief: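 Primary rat cortical neurons were cultured on PEI-coated MEA plates and exposed from plating through day 12, with compound renewed at medium changes on DIV 5 and 9. LDH activity was read spectrophotometrically; loss of signal versus DMSO indicates reduced viability.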

[27] = CCTE_Shafer_MEA_dev_AB: CCTE's Alamar Blue Assay for Cytotoxicity in the Neural Network Formation Assay, Shafer Lab (AID 2284083);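 further: resazurin reduction fluorescence as viability of cultured neurons; twelve days of exposure from plating with re-dosing on DIV 5 and 9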
Method in brief: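 Resazurin fluorescence, relative to DMSO, gauges viability after twelve days of exposure that began at plating of rat cortical neurons (1.5 x 10^5 cells/well, 48-well MEA); treatment renewed with full medium exchange on DIV 5 and 9.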

[28] = CCTE_Shafer_MEA_dev_mutual_information_norm: CCTE's Neural Network Formation Assay for Mutual Information Normalization, Shafer Lab (AID 2284091; active means hit-call score of the fitted dose curve at least 0.9, where 1 is the maximum; inactive means score below 0.9;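 further: mutual information between electrodes summarised as area under curve across four recording days; potency is for a decrease in mutual information relative to DMSO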)
Method in brief: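 Shared information across electrodes, tracked on days 5, 7, 9 and 12 of network development and collapsed as trapezoidal area under the curve. Rat cortical cultures were treated continuously from plating, with treatment renewed at feeds on DIV 5 and 9; DMSO baseline, negative-direction fit.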

[29] = CCTE_Shafer_MEA_dev_correlation_coefficient_mean: CCTE's Neural Network Formation Assay for Mean Correlation Coefficient, Shafer Lab (AID 2284093; active means hit-call score of the fitted dose curve at least 0.9, where 1 is the maximum; inactive means score below 0.9;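 further: well mean pairwise spike train correlation integrated as AUC over recording days 5 to 12; potency fitted for loss of correlation relative to DMSO vehicle wells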)
Method in brief: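 Primary rat cortical neurons on PEI-coated 48-well MEA plates (16 electrodes/well) were exposed from plating day 0 through DIV12, with compound renewed at DIV5 and 9. Pairwise spike correlations were averaged per well; trapezoidal AUC across DIV5, 7, 9, 12.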

Measured: AC50

Cellular tumor antigen p53 (Homo sapiens), sequence (P04637 whole entry, looked up): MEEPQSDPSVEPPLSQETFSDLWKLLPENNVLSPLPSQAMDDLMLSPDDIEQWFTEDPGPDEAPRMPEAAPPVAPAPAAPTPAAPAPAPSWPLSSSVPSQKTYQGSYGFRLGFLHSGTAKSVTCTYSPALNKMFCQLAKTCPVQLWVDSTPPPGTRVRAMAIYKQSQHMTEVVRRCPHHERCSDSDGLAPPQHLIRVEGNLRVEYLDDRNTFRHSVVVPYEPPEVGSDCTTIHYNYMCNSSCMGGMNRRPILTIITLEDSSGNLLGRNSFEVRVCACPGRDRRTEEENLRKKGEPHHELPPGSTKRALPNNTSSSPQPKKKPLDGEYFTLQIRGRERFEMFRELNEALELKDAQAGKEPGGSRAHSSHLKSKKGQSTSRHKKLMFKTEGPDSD

O=S(=O)(O)CCCS(=O)(=O)O
inactive: [1] | [2] | [3] | [4] | [5] | [6]

CCO[Si](CC(C)C)(OCC)OCC
inactive: [1] | [2] | [3] | [4] | [5] | [6]

O=C(O)c1cc(=O)c2c(OCC(O)COc3cccc4oc(C(=O)O)cc(=O)c34)cccc2o1
inactive: [1] | [2] | [3] | [4] | [5] | [7] | [6] | [8] | [9] | [10]

CC[C@H](C)C(=O)O[C@H]1CCC=C2C=C[C@H](C)[C@H](CC[C@@H]3C[C@@H](O)CC(=O)O3)[C@H]21
inactive: [1] | [2] | [3] | [4] | [5] | [7] | [6] | [18] | [20]
active: [11] 8.02 nM and 2.39 nM | [12] 1.41 µM and 8.96 µM | [13] 1.4 µM and 2.83 µM | [14] 1.15 µM and 875 nM | [15] 253 nM and 2.69 µM | [16] 924 nM and 911 nM | [17] 3.11 µM and 8.52 µM | [19] 3.03 µM and 2.52 µM | [20] 696 nM | [21] 71.9 nM and 226 nM | [22] 1.05 µM and 983 nM | [23] 665 nM and 700 nM | [24] 940 nM and 915 nM | [25] 277 nM and 554 nM | [26] 215 nM | [27] 687 nM and 2.01 µM | [28] 353 nM and 881 nM | [29] 571 nM and 928 nM
